Inconclusive results are not listed. The source made the active and inactive calls. Calls come from the whole dose curve; as a rule, active = well fitted curve in the direction sought with a large enough effect; inconclusive = small, poorly fitted or top-dose-only effect, or another doubt; inactive = no such curve, though single readings can be large; an effect the other way counts as inactive or inconclusive.
How the values were obtained:
[1] = qHTS of pediatric cancer cell lines to identify multiple opportunities for drug repurposing: Primary screen for TC32 cells (AID 1347089); note: % is set by controls: 0 for no effect and ±100 for the full control effect; nearly all actives have a fitted effect of over 60% in size
Summary of the method: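 Luminescent ATP read-out (CellTiter-Glo) of metabolically active TC32 cells after 48 h exposure. Concentration-response curves came from 11-point (MIPE, 0.78 nM–46 µM) or 8-point (NPC, 0.59 nM–46 µM) primary titrations; follow-up used 11 points.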

[2] = qHTS of pediatric cancer cell lines to identify multiple opportunities for drug repurposing: Primary screen for DAOY cells (AID 1347090);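 note: series mostly up to about 46 µM; plate controls were DMSO for no effect and bortezomib for full effect; nearly all actives have a fitted effect of over 55% in size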
Summary of the method: (§1)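 Cell viability, CellTiter-Glo luminescence; 500-1,000 cells/well, 8- or 11-point titration, 48 h compound exposure at 37 degrees C, 5% CO2. Controls: DMSO neutral, bortezomib 2.3 µM final as positive.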

[3] = qHTS of pediatric cancer cell lines to identify multiple opportunities for drug repurposing: Primary screen for SJ-GBM2 cells (AID 1347091);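 note: plate controls were DMSO neutral control for no effect and bortezomib for full effect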
Summary of the method: as §1

[4] = qHTS of pediatric cancer cell lines to identify multiple opportunities for drug repurposing: Primary screen for A673 cells (AID 1347092); note: % is set by controls: 0 for no effect and ±100 for the full control effect; nearly all actives have a fitted effect of over 45% in size
Summary of the method: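 Cell viability of A673 measured by CellTiter-Glo ATP luminescence after 48 hours compound exposure. Dilution series spanned 0.78 nM to 46 µM (MIPE, 11-point) or 0.59 nM to 46 µM (NPC, 8-point); bortezomib 2.3 uM positive control.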

[5] = qHTS of pediatric cancer cell lines to identify multiple opportunities for drug repurposing: Primary screen for BT-37 cells (AID 1347094);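 note: series mostly up to about 57 µM; plate controls were DMSO for no effect and bortezomib for full effect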
Summary of the method: (§2)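 Primary screen of approved and investigational compounds on cells in growth media at 37 degrees C, 5% CO2. MIPE set at 11-point and NPC set at 8-point dilutions; viability scored by ATP-based luminescence at 48 hours.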

[6] = qHTS of pediatric cancer cell lines to identify multiple opportunities for drug repurposing: Primary screen for NB-EBc1 cells (AID 1347095);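 note: plate controls were DMSO neutral control for no effect and bortezomib for full effect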
Summary of the method: as §2

[7] = qHTS of pediatric cancer cell lines to identify multiple opportunities for drug repurposing: Primary screen for U-2 OS cells (AID 1347096);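 note: plate controls were DMSO wells for no effect and bortezomib positive control wells for full effect; nearly all actives have a fitted effect of over 50% in size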
Summary of the method: (§3)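 Cells (500-1,000/well) rested 5 h, then received compounds for 48 h; metabolically active cells were measured by CellTiter-Glo luminescence. Final concentrations spanned up to 46 µM (MIPE, 11-point) or 0.59 nM-46 µM (NPC, 8-point) in primary screens, 11-point in follow-ups.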

[8] = qHTS of pediatric cancer cell lines to identify multiple opportunities for drug repurposing: Primary screen for Saos-2 cells (AID 1347097); note: % is set by controls: 0 for no effect and ±100 for the full control effect; nearly all actives have a fitted effect of over 40% in size
Summary of the method: as §2

[9] = qHTS of pediatric cancer cell lines to identify multiple opportunities for drug repurposing: Primary screen for SK-N-SH cells (AID 1347098); note: % is set by controls: 0 for no effect and ±100 for the full control effect; nearly all actives have a fitted effect of over 65% in size
Summary of the method: as §3

[10] = qHTS of pediatric cancer cell lines to identify multiple opportunities for drug repurposing: Primary screen for NB1643 cells (AID 1347099);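 note: plate controls were DMSO neutral control for no effect and bortezomib positive control for full effect; nearly all actives have a fitted effect of over 50% in size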
Summary of the method: as §2

[11] = qHTS of pediatric cancer cell lines to identify multiple opportunities for drug repurposing: Primary screen for BT-12 cells (AID 1347101);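 note: plate controls were DMSO for no effect and bortezomib positive control for full effect; nearly all actives have a fitted effect of over 25% in size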
Summary of the method: as §3

[12] = qHTS of pediatric cancer cell lines to identify multiple opportunities for drug repurposing: Primary screen for OHS-50 cells (AID 1347103);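 note: plate controls were DMSO neutral control for no effect and bortezomib positive control for full effect; nearly all actives have a fitted effect of over 40% in size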
Summary of the method: as §3

[13] = qHTS of pediatric cancer cell lines to identify multiple opportunities for drug repurposing: Primary screen for MG 63 (6-TG R) cells (AID 1347105); note: % is set by controls: 0 for no effect and ±100 for the full control effect; nearly all actives have a fitted effect of over 50% in size
Summary of the method: as §2

[14] = qHTS of pediatric cancer cell lines to identify multiple opportunities for drug repurposing: Primary screen for control Hh wild type fibroblast cells (AID 1347106);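 note: series mostly up to about 46 µM; % is set by controls: 0 for no effect and ±100 for the full control effect; a drop in luminescence marks cytotoxicity and a rise apparent proliferation; nearly all actives have a fitted effect of over 55% in size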
Summary of the method: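 Cells (500-1,000/well) in growth media were settled 5 h at 37 degrees C, then given compounds for 48 h. Viability was read as CellTiter-Glo luminescence. Primary runs used MIPE at 11 points (0.78 nM-46 µM) and NPC at 8 points (0.59 nM-46 µM); follow-ups used 11 points.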

[15] = qHTS of pediatric cancer cell lines to identify multiple opportunities for drug repurposing: Primary screen for LAN-5 cells (AID 1347100);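 note: plate controls were DMSO neutral control for no effect and bortezomib positive control for full effect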
Summary of the method: as §3

[16] = qHTS of pediatric cancer cell lines to identify multiple opportunities for drug repurposing: Primary screen for Rh18 cells (AID 1347102); note: % is set by controls: 0 for no effect and ±100 for the full control effect; nearly all actives have a fitted effect of over 65% in size
Summary of the method: as §3

[17] = qHTS of pediatric cancer cell lines to identify multiple opportunities for drug repurposing: Primary screen for RD cells (AID 1347104);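 note: plate controls were DMSO for no effect and bortezomib for full effect; nearly all actives have a fitted effect of over 55% in size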
Summary of the method: as §2

[18] = qHTS of pediatric cancer cell lines to identify multiple opportunities for drug repurposing: Primary screen for SK-N-MC cells (AID 1347093);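 note: series mostly up to about 46 µM; plate controls were DMSO neutral control for no effect and bortezomib for full effect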
Summary of the method: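 Metabolically active cells were quantified by ATP-dependent luminescence (CellTiter-Glo, 15 min at room temperature) following 48 h treatment. Cells had been plated at 500-1,000 per well and settled for 5 h beforehand.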

CC12CCC(CC1)C(C)(C)O2
inactive: Potency [1] | Potency [2] | Potency [3] | Potency [4] | Potency [5] | Potency [6] | Potency [7] | Potency [8] | Potency [9] | Potency [10] | Potency [11] | Potency [12] | Potency [13] | outcome [14]

[O-][n+]1cccc(CO)c1
inactive: Potency [1] | Potency [2] | Potency [3] | Potency [4] | Potency [5] | Potency [6] | Potency [7] | Potency [8] | Potency [9] | Potency [15] | Potency [11] | Potency [16] | Potency [12] | Potency [17] | Potency [13] | outcome [14]

CCCc1c(OCCCCc2nn[nH]n2)ccc(C(C)=O)c1O
inactive: Potency [1] | Potency [2] | Potency [4] | Potency [18] | Potency [5] | Potency [6] | Potency [7] | Potency [8] | Potency [9] | Potency [10] | Potency [11] | Potency [16] | Potency [12] | Potency [17] | Potency [13] | outcome [14]

CCCCCCCCCCCCCCCC(=O)NCCO
inactive: Potency [1] | Potency [2] | Potency [4] | Potency [18] | Potency [5] | Potency [6] | Potency [7] | Potency [8] | Potency [9] | Potency [10] | Potency [15] | Potency [11] | Potency [16] | Potency [12] | Potency [17] | Potency [13] | outcome [14]

CN1CCOC(c2ccccc2)c2ccccc2C1 (configuration not stated)
inactive: Potency [1] | Potency [2] | Potency [4] | Potency [18] | Potency [5] | Potency [6] | Potency [7] | Potency [8] | Potency [9] | Potency [15] | Potency [11] | Potency [16] | Potency [12] | Potency [17] | Potency [13] | outcome [14]

Oc1ccc(C(O)CNCCCCCCNCC(O)c2ccc(O)c(O)c2)cc1O (configuration not stated)
inactive: Potency [1] | Potency [2] | Potency [3] | Potency [18] | Potency [5] | Potency [6] | Potency [7] | Potency [8] | Potency [9] | Potency [10] | Potency [11] | Potency [16] | Potency [12] | Potency [13] | outcome [14]

Nc1ccc(S(=O)(=O)Nc2ccc(Cl)nn2)cc1
inactive: Potency [1] | Potency [2] | Potency [4] | Potency [18] | Potency [5] | Potency [6] | Potency [7] | Potency [8] | Potency [9] | Potency [10] | Potency [15] | Potency [11] | Potency [16] | Potency [12] | Potency [13] | outcome [14]

N[C@@H](CSSC[C@H](N)C(=O)O)C(=O)O
inactive: activity change, negative = cytotoxic [1] 5.9% [at 0.594 µM] | activity change, negative = cytotoxic [2] 14.8% [at 0.597 µM] | activity change, negative = cytotoxic [3] 12.9% [at 0.597 µM] | activity change, negative = cytotoxic [4] -1.55% [at 0.597 µM] | activity change, negative = cytotoxic [5] 3.9% [at 0.745 µM] | activity change, negative = cytotoxic [6] -0.714% [at 0.597 µM] | activity change, negative = cytotoxic [7] 6.12% [at 0.597 µM] | activity change, negative = cytotoxic [8] -6.38% [at 0.597 µM] | activity change, negative = cytotoxic [10] -5.83% [at 0.597 µM] | activity change, negative = cytotoxic [15] 6.24% [at 0.597 µM] | activity change, negative = cytotoxic [11] 5.67% [at 0.745 µM] | activity change, negative = cytotoxic [16] 0.304% [at 0.597 µM] | activity change, negative = cytotoxic [12] 6.93% [at 0.73 µM] | activity change, negative = cytotoxic [17] 5.61% [at 0.597 µM] | activity change, negative = cytotoxic [13] 0.733% [at 0.597 µM] | activity change, negative = cytotoxic [14] 21.8% [at 0.597 µM]

C/C(=C(\CCOP(=O)(O)O)SC(=O)c1ccccc1)N(C=O)Cc1cnc(C)nc1N
inactive: activity change, negative = cytotoxic [1] 9.22% [at 4.81 µM] | activity change, negative = cytotoxic [2] 7.92% [at 4.84 µM] | activity change, negative = cytotoxic [3] 25.6% [at 4.84 µM] | activity change, negative = cytotoxic [4] -0.171% [at 4.84 µM] | activity change, negative = cytotoxic [5] 17.3% [at 6.03 µM] | activity change, negative = cytotoxic [6] 16.5% [at 4.84 µM] | activity change, negative = cytotoxic [7] 14.8% [at 4.84 µM] | activity change, negative = cytotoxic [8] -7.29% [at 4.84 µM] | activity change, negative = cytotoxic [9] -2.92% [at 6 µM] | activity change, negative = cytotoxic [15] 5.99% [at 4.84 µM] | activity change, negative = cytotoxic [11] 9.87% [at 6.03 µM] | activity change, negative = cytotoxic [16] 28.8% [at 4.84 µM] | activity change, negative = cytotoxic [12] 12% [at 6.18 µM] | activity change, negative = cytotoxic [17] 3.8% [at 4.84 µM] | activity change, negative = cytotoxic [13] -1.82% [at 4.84 µM] | activity change, negative = cytotoxic [14] 4.64% [at 4.84 µM]

CCC(=O)c1ccc(O)cc1
inactive: Potency [1] | Potency [2] | Potency [4] | Potency [18] | Potency [5] | Potency [6] | Potency [7] | Potency [8] | Potency [9] | Potency [10] | Potency [11] | Potency [12] | Potency [17] | Potency [13] | outcome [14]

COC(=O)[C@H]1[C@H]2C[C@@H]3c4[nH]c5cc(OC)ccc5c4CCN3C[C@H]2C[C@@H](OC(=O)COc2ccc(OC)cc2)[C@@H]1OC
inactive: Potency [1] | Potency [2] | Potency [3] | Potency [4] | Potency [5] | Potency [6] | Potency [7] | Potency [8] | Potency [9] | Potency [10] | Potency [11] | Potency [16] | Potency [12] | Potency [13] | outcome [14]
